Measurements from PubChem BioAssay AID588342 (National Center for Advancing Translational Sciences (NCATS), 2011).
In all, about 360,000 compounds went through this assay and about 25,000 (6.9%) were called active. About 9% were inconclusive and are not listed. This excerpt belongs to a sample that is enriched for actives. Values without a mark were called inactive. Calls follow the shape of the dose curve; as a rule, active = well fitted inhibition curve with a large enough effect; inconclusive = small, poorly fitted or top-dose-only effect; inactive = flat fitted curve, though single readings scatter.

target: Luciferin 4-monooxygenase (Photinus pyralis) (UniProt P08659); assay: qHTS profiling assay for firefly luciferase inhibitor/activator using purifed enzyme and Km concentrations of substrates (counterscreen for miR-21 project); conditions: purified FLuc, luminescence inhibition; series mostly up to 57.5 µM; activity change, negative = inhibition: at the top concentration; also: nearly all actives have a fitted effect of over 55% in size;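 as to activity change, negative = inhibition: plate controls were vehicle for no effect and reference inhibitor for full effect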
How it was run: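 Purified P. pyralis luciferase, 10 nM final, with Km-level 10 uM D-luciferin and 10 uM ATP in 50 mM Tris acetate pH 7.5, 10 mM Mg acetate, 0.01% Tween-20, 0.05% BSA; 6-point qHTS titration about 60 µM downward; luminescence read.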
Potency is read from the fitted curve at half-maximal effect.

Luciferin 4-monooxygenase (Photinus pyralis), sequence (P08659 whole entry, looked up): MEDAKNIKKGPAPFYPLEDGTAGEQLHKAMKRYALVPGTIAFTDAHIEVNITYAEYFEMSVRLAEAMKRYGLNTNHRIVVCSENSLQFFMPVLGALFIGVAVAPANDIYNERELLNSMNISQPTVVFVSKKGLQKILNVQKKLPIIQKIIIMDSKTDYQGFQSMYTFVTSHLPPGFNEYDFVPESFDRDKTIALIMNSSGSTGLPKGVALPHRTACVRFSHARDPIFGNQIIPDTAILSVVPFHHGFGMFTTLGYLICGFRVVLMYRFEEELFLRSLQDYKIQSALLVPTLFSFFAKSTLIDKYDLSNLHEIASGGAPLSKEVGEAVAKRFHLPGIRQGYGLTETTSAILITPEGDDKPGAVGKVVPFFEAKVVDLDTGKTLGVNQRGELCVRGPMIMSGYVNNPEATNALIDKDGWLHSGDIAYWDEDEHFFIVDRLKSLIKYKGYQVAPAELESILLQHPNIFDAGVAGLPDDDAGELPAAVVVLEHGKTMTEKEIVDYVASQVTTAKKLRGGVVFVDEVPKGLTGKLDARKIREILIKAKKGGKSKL

Compound | activity change, negative = inhibition | Potency
O=S(=O)(c1cccc(-c2nnc3n2CCCCC3)c1)N1CCOCC1 | -2.77% | 
CCOc1ccccc1CNC(=O)C1CCCN(S(=O)(=O)c2ccc3c(ccn3C)c2)C1 (stereo not drawn) | 1.69% | 
COc1cccc(C(=O)NCC(=O)OCc2cc(=O)n3ccsc3n2)c1 | -3.98% | 
CC1=C(c2ccc(Cl)cc2)S(=O)(=O)N=C1N1CCN(c2cc(C)ccc2C)CC1 | -4.39% | 
Cc1sc2ncnc(Sc3nc4ccccc4s3)c2c1C | -17.6% | 
COc1ccc(C(C#N)Nc2ccc(C)cc2)cc1 (stereo not drawn) |  | 1.69 µM (active)
CC(C)CC(=O)NCC(c1ccc2c(c1)OCO2)N1CCN(c2ccc(F)cc2)CC1 (stereo not drawn) | -1.61% | 
COc1cccc(CNC(=O)Cc2csc(Nc3nc(=S)[nH]c4ccccc34)n2)c1 | -0.0432% | 
CC(=O)c1ccc(NC(=O)CSc2nnc(NC(=O)Nc3ccccc3)s2)cc1 |  | 0.478 µM (active)
Cc1ccc(-c2nnc(SCC(=O)N/N=C/c3cccs3)n2-c2ccc(C)cc2)cc1 | 2.81% | 
CCc1nc2ccccc2c(C(=O)NCc2ccc(OC)cc2)c1C | 5.53% | 
CCOc1ccc(S(=O)(=O)Nc2ccc3oc4c(c3c2)CC(C)CC4)cc1 (stereo not drawn) | -12.4% | 
Cc1nc(-c2ccc([N+](=O)[O-])cc2)c(-c2ccccc2)o1 | -0.124% | 
COc1ccc(CC(=O)Nc2ccc3c(c2)CCC3)cc1S(=O)(=O)N1CCOCC1 | -5.57% | 
C=CCn1c(C)cc(C2=NNC(=NCC)SC2)c1C |  | 0.151 µM (active)
COc1cc2[nH]c(=O)n(Cc3ccc(C(=O)NCc4ccc(C)cc4)cc3)c(=O)c2cc1OC | 1.8% | 
COc1ccc(/C=C/C(=O)Nc2ccc(C34CC5CC(CC(O)(C5)C3)C4)cc2)cc1OC |  | 0.601 µM (active)
S=c1[nH]nc(-c2cccs2)n1/N=C/c1cn(-c2ccccc2)nc1-c1ccc(Cl)cc1 | 2.83% | 
Cc1csc2nc(COC(=O)c3ccccc3NC(=O)c3ccccc3Cl)cc(=O)n12 | -0.468% | 
CCc1cccc(C)c1NS(=O)(=O)c1ccc(-c2cc(C)no2)s1 | -0.558% | 
CN1OC(COC(=O)c2ccc(Cl)cc2)CC1c1ccccc1 (stereo not drawn) |  | 19 µM (active)
C#CCSc1nnc(-c2sc3ccccc3c2Cl)o1 |  | 5.36 µM (active)
CC1CC(C)CN(C(=O)COC(=O)c2ccc3ncsc3c2)C1 (stereo not drawn) | -5.66% | 

Compound | activity change, negative = inhibition | Potency
O=C(Nc1cccc([N+](=O)[O-])c1)N1CCc2ccccc2C1 |  | 21.3 µM (active)
O=C(/C=C/c1ccco1)Nc1cccc(-c2nc3ccccc3[nH]2)c1 |  | 7.57 µM (active)
O=C(CCNC(=O)c1ccc(Br)cc1)NCCCc1ccccc1 | -3.03% | 
CC(=O)Nc1ccc(S(=O)(=O)NC(C)C(=O)OCCOc2ccc(F)cc2)cc1 (stereo not drawn) | -1.3% | 
COc1ccc(NC(=O)CCC(=O)Nc2nnc(C3CCCCC3)s2)cc1 | -0.454% | 
O=C(Nc1ccccc1)/C(=C\c1ccco1)NC(=O)c1ccco1 | 0.703% | 
NC1=NC(c2cc(F)cc(F)c2)n2c(nc3ccccc32)N1 (stereo not drawn) | -6.24% | 
Cc1cc(NC(=O)C2CCC(CNS(=O)(=O)c3ccc(Br)s3)CC2)ccc1Br (stereo not drawn) | -17.6% | 
Cn1c(=O)c2c(nc(Oc3ccc(C#N)cc3)n2Cc2ccc(Cl)cc2Cl)n(C)c1=O | -3.98% | 
COc1ccc2c(c1)c(N1CCCC1=O)c(C(=O)Nc1ccc(OC)c(Cl)c1)n2C | -10.9% | 
O=C(CSc1nnc(-c2ccc(NS(=O)(=O)c3ccccc3)cc2)o1)NCC1CCCO1 (stereo not drawn) | -1.96% | 
O=C(CN1CCN(S(=O)(=O)c2cccc(Cl)c2)CC1)N1CCCCC1 | 6.07% | 
Cc1ccc(C)c(NC2=NCC(=O)N2c2ccc3c(c2)OCCO3)c1 | -7.62% | 
COc1ccc2c(c1)c(=O)c(C(=O)c1ccccc1)cn2CC(=O)Nc1ccc2c(c1)OCCO2 | -2.53% | 
COc1ccc(C(=O)Cc2cnn(-c3ccccc3)c2)c(O)c1 |  | 3.38 µM (active)
O=c1cccc(-c2ccc(Br)cc2)o1 | 3.87% [at 2.3 µM] | 
CCCN(CC(=O)NC(=O)NC1CCCCC1)CC(=O)Nc1cc(Cl)ccc1Cl | -0.397% | 
CC(C)CNc1ncnc2c1nnn2C | -2.58% | 
O=C(Nc1ccc(NC(=O)c2ccco2)c(Cl)c1)c1cccc([N+](=O)[O-])c1 | 1.09% | 
CCOC(=O)c1c(S(=O)(=O)NCC(=O)Nc2ccc(Cl)c(C(F)(F)F)c2)c(C)n(C)c1C | -14.6% | 
CCCCN1C(=O)CC(N2CCOCC2)C1=O (stereo not drawn) | -0.0203% | 
O=C(Nc1ccccc1)Nc1nnc(COc2ccccc2F)s1 | -1.08% | 
COc1ccc(CNC(=O)c2ccc3oc(C(C)C)nc3c2)cc1 |  | 15.1 µM (active)

Compound | activity change, negative = inhibition | Potency
COC(=O)/C=C/C(=O)NCc1ccco1 | -0.0929% | 
COc1cccc(-c2nc3cc(C)ccc3o2)c1 |  | 0.757 µM (active)
CCOc1ccc(NC(=O)c2cccc3c2C(=O)N(CC2CCCO2)C3)cc1 (stereo not drawn) |  | 8.49 µM (active)
Cc1cc(-c2n[nH]c(=S)n2-c2ccc(C)c(C)c2)no1 | -1.9% | 
COc1ccccc1-c1oc2ccccc2c1C#CCCCCO | -2.19% | 
COc1cc2ccccc2cc1C(=O)Nc1ccc(N2CCOCC2)cc1 | 7.87% | 
COc1cc(OC)c(C(=O)OC(C)C(=O)Nc2cc(C(F)(F)F)ccc2Cl)cc1OC (stereo not drawn) | -0.387% | 
COc1ccccc1CCNC(=O)C1CCN(C(=O)/C=C/c2ccccc2)CC1 |  | 21.3 µM (active)
CCOc1ccc(NC(=O)CC2C(=O)N(c3cccc(OC)c3)C(=O)N2C2CCCCC2)cc1 (stereo not drawn) | -4.52% | 
CC(C(=O)N(C)CC(=O)Nc1ccccc1C(F)(F)F)N1C(=O)c2ccccc2C1=O (stereo not drawn) | -1.6% | 
Cc1ccc2c(=O)c(C(=O)c3ccc(Cl)cc3)cn(CC(=O)NC3CCCCC3)c2n1 | -2.08% | 
CCOC(=O)c1c(C)[nH]c(CCC(=O)Nc2ccc(OC)c(OC)c2)c1C | -6.27% | 
O=C(/C=C/c1ccc(N2CCOCC2)cc1)c1ccccc1 |  | 0.953 µM (active)
CC(=C/c1ccccc1)/C=N/NC(=O)c1cc(C)oc1C |  | 1.35 µM (active)
O=C(O)c1ccc(NC(=O)c2cn(-c3ccccc3)nc2-c2ccc(Cl)cc2)cc1 |  | 6.75 µM (active)
O=C(CCS(=O)(=O)c1ccccc1)N(Cc1cccnc1)c1nc2c(F)cccc2s1 | -1.07% | 
CC(C)(C)OC(=O)NCCCCCNC(=O)c1[nH]cnc1C(=O)Nc1nccs1 | -0.773% | 
c1ccc(-c2cn3c(n2)CCc2ccc4cccnc4c2-3)cc1 |  | 10.7 µM (active)
Cc1cc(F)ccc1S(=O)(=O)Nc1ccc(C(=O)N(C)Cc2ccco2)cc1 | -0.606% | 
CCN(CC)CC(=O)Nc1nn(-c2ccccc2)nc1C(N)=O | -26.6% | 
COc1ccc(-c2ccc(=O)n(CC(=O)Nc3ccc(Br)cc3F)n2)cc1 | 2.74% | 
COc1ccc(S(=O)(=O)c2cn(C)c3cc(N4CCCCC4)c(F)cc3c2=O)cc1 | 2.55% | 
Cc1cccc(-n2ncc3c(N4CCc5ccccc54)ncnc32)c1 |  | 0.536 µM (active)

Compound | activity change, negative = inhibition | Potency
C#C[C@]1(O)CC[C@H]2[C@@H]3CCC4=CC(=O)CC[C@@H]4[C@H]3CC[C@@]21CC |  | inactive
Cc1cc(C)cc(NC(=O)CSc2ccccc2)c1 | -4.76% | 
COc1ccc(CC(=O)Nc2ccc(C(=O)NC(C)(C)C)cc2)cc1 | -8.31% | 
COc1cc(OC)c(NC(=O)c2cc(S(=O)(=O)N3CCCC3)cn2C)cc1Cl | -6.55% | 
Cc1cc(C)cc(NC(=O)C(c2ccccc2)N2CCN(CC(=O)N3CCCC3)CC2)c1 (stereo not drawn) | 3.43% | 
CCOc1ccc(CCNC(=O)Cn2nc(CC)n3c(cc4sc(CC)cc43)c2=O)cc1OCC | -5.54% | 
Cn1c(CC(=O)NNC(=O)c2ccccc2F)nc2ccccc21 | 2.54% | 
Cc1ccc(-c2nc(SCc3ccc(Br)cc3)n3[nH]c(=O)cc3n2)cc1 | -10.4% | 
COc1cc(OC)cc(C(=O)Nc2cc3nn(-c4ccccc4)nc3cc2Cl)c1 |  | 5.36 µM (active)
O=C1c2ccccc2C(=O)N1CCCc1nc(-c2ccccc2)no1 | -2.23% | 
CCn1c2c(c(=O)n3ncc(C(=O)N4CCN(c5ccccc5)CC4)c13)CN(Cc1ccc(OC)cc1)CC2 | -2.48% | 
COCCNC(=S)c1ccc(OC)cc1 | -8.55% | 
Cc1cccc(CC(=O)N2CC(=O)Nc3ccc(F)cc3C2c2ccccc2)c1 (stereo not drawn) | -1.47% | 
Nc1ncc(S(=O)(=O)Nc2ccc(OC(F)(F)F)cc2)cn1 | -18.2% | 
CC(C)C(=O)Nc1nnc(Sc2ccc(N(C)C)cc2)s1 | 0.449% | 
O=C(CSc1ncnc2sccc12)N1CCN(C(=O)c2cccs2)CC1 | -7.48% | 
O=C(CSc1nnc(Nc2ccccc2)s1)Nc1cccnc1Cl |  | 16.9 µM (active)
COc1ccc(CCN(Cc2cc3cccc(C)c3[nH]c2=O)C(=O)N2CCCC2)cc1OC | 2.09% | 
CCN(CC(=O)NCc1ccc(Cl)cc1)C(=O)c1c(C)noc1C | -12.6% | 
CCS(=O)(=O)C1=NSC2=NC(=O)/C(=C\c3ccc(OS(=O)(=O)c4ccccc4)cc3)C(=N)N21 | -9.36% | 
O=C(Nc1ncccc1O)c1ccc(S(=O)(=O)N2CCCCCC2)cc1 | -4.16% | 
COc1ccc(CN2CCc3nc(Nc4ccccc4)ncc3C2)c(OC)c1OC | 2.56% | 
COc1cccc(NC(=O)CSc2nnc(-c3cccnc3)o2)c1 | 1.95% | 

Compound | activity change, negative = inhibition | Potency
COc1ccc(-c2nc3nc(C)cc(C)n3c2Nc2c(C)cccc2C)cc1 | 4.68% | 
Cn1c(SCc2nc3ccccc3s2)nnc1-c1ccc2c(c1)OCO2 | -1.94% | 
COc1cccc(CNC(=O)C2CCN(S(=O)(=O)c3ccc4c(ccn4C)c3)CC2)c1 | -8.5% | 
O=C1C(C=NCC2CCCO2)=C(O)c2ccccc21 (stereo not drawn) |  | 19 µM (active)
Cc1ccc(F)cc1S(=O)(=O)Nc1cccc(C(=O)N2CCCC(C(N)=O)C2)c1 (stereo not drawn) | 1.32% | 
Oc1ccccc1N1CCN(c2ncnc3sc(-c4ccccc4)cc23)CC1 | -11.7% | 
CCC(=O)Nc1c(C)n[nH]c1C | -4.16% | 
COc1cccc(NC(=O)Nc2nnc(N3CCCCC3C)s2)c1 (stereo not drawn) |  | 13.5 µM (active)
CCN(CC(=O)Nc1ccc2c(c1)OCO2)S(=O)(=O)c1ccccc1 | -11.9% | 
COc1ccc2nc(SCc3ccccc3)nc(C)c2c1 |  | 2.69 µM (active)
Cc1onc(C(=O)NN)c1-c1csc(COc2ccccc2)n1 | -4.18% | 
O=C(NNC(=O)c1ccco1)Nc1ccccc1 | 0.191% | 
CCCN(C(=O)Cn1cc(S(=O)(=O)N2CCN(c3ccccc3F)CC2)c2ccccc2c1=O)c1cccc(C)c1 | 0.802% | 
NS(=O)(=O)c1cccc(NC(=O)COC(=O)/C=C/c2ccco2)c1 | -5.38% | 
Cc1cc(Oc2ccc(Cl)cc2)nc(SCC(=O)c2ccccc2)n1 | -2.98% | 
COc1ccc(NC(=O)CSc2nnc(C3CC3)n2C)cc1S(=O)(=O)N1CCCCC1 | 5.35% | 
COc1ccc(/C=C/C(=O)N2CCCC2)cc1OC | -4.89% | 
COC1=C(N2CCOCC2)C(=O)c2ccccc2C1=O | -3.41% | 
O=C(/C=C/c1ccco1)NC(=S)Nc1ccccc1Br | -9.89% | 
CSc1ccccc1NC(=O)c1cc(Cl)sc1Cl | -13.3% | 
CCN(CC)S(=O)(=O)c1ccc(N2CCOCC2)c(NC(=O)C2CSC3(C)CCC(=O)N23)c1 (stereo not drawn) | -0.501% | 
